Unmarked numbers belong to inactive results. The rule behind the calls is not given here.
These molecules were tested against Pantothenate synthetase (Mycobacterium tuberculosis (strain ATCC 25618 / H37Rv)) (UniProt P9WIL5) (assay: Coupled enzyme confirmation of inhibitors against recombinant Mtb PanC (AID 375;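 note: 0% = full reaction with vehicle and 100% = no enzyme background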)). Details: coupled enzyme assay; at 10 µM, stronger effect = higher value.
Sequence of Pantothenate synthetase (Mycobacterium tuberculosis (strain ATCC 25618 / H37Rv)) (P9WIL5 whole entry, looked up): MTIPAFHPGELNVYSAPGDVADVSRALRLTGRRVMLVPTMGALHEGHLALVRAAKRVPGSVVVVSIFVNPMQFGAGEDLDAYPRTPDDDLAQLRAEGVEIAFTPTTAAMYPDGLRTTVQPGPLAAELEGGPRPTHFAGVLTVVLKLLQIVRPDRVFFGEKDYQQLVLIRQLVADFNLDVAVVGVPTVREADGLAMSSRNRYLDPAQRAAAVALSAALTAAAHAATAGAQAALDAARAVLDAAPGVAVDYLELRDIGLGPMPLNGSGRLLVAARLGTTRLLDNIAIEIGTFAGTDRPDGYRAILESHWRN
In the case of `COc1nc2ccc(C)cc2cc1-c1noc(-c2cccnc2)n1`, the inhibition is reported as 4%.
In the case of `COc1cccc(C2CC(=O)Nc3cc4c(cc32)OCCO4)c1OC(C)C` (stereo not drawn), the inhibition is reported as 1%.
`Cc1cc(C)n(C(C)n2nc(C)cc2C)n1` gave an inhibition of 6%.
Work on `Cc1ccc(C2CC(c3ccc(C)cc3)n3nc(N)nc3N2)cc1` (stereo not drawn) yielded an inhibition of 5%.
Work on `COC(=O)c1[nH]c2c(c1C)C(=O)CC(c1cc(OC)ccc1OC)C2` (stereo not drawn) yielded an inhibition of 0%.
`CCNC(=O)COc1ccc(Br)cc1Cl` gave an inhibition of 4%.
For `Cc1ccc(-n2c(=O)[nH]c3c(C(N)=O)nc(CC(C)C)nc32)cc1`, the inhibition was 0%.
Molecule `Cn1ccnc1SCCC#N` has an inhibition of 7%.
`COc1ccc(N(CC(=O)Nc2ccccc2SC)S(C)(=O)=O)cc1OC` gave an inhibition of 2%.
Work on `CCCCC(NS(=O)(=O)c1ccc(OC)cc1)C(=O)O` (stereo not drawn) yielded an inhibition of 0%.
`Cc1ccc(-c2nn(-c3ccccc3)cc2/C=C(\C#N)c2cccc(C#N)c2)o1` showed an inhibition of 0%.
With `CCOC(=O)C1CCCN(C(=O)Cc2ccc(OC)c(OC)c2)C1` (stereo not drawn) the inhibition was 0%.
Work on `O=C(CSCc1cccs1)N1CCCC1` yielded an inhibition of 3%.
Molecule `N#Cc1c(/N=C/c2ccco2)sc2c1CCC2` has an inhibition of 0%.
With `O=c1ccc(S(=O)(=O)N2CCC(Cc3ccccc3)CC2)c[nH]1` the inhibition was 0%.
Molecule `COc1ccccc1Cn1c(-c2ccco2)nc2nc3ccccc3nc21` has an inhibition of 0%.
In the case of `COCCc1ccc(OCC(O)CNC(C)C)cc1` (stereo not drawn), the inhibition is reported as 6%.
`COc1cccc(OCCn2ccnc2)c1` was tested, and the inhibition was 4%.
In the case of `Cc1ccc2nc3c(cc2c1)CN(Cc1ccco1)C(=NCC1CCCO1)S3` (stereo not drawn), the inhibition is reported as 0%.
With `CCOc1ccc2[nH]c(=O)c(CN(Cc3ccccc3)C(=O)N3CCCC3)cc2c1` the inhibition was 6%.
For `CCOc1nc(-c2ccccc2)ccc1-c1noc(-c2cccnc2)n1`, the inhibition was 0%.
In the case of `COCCNC(=O)c1ccc(CS(=O)(=O)c2ccc(OC)cc2)o1`, the inhibition is reported as 0%.
`C=C(C)CSc1nnc2[nH]c(=O)cc(N)n12` was tested, and the inhibition was 0%.

From PubChem BioAssay
